Reference: PubChem BioAssay (NCATS)
Where “and” joins values, the source holds several entries; their conditions need not be identical. Equal entries are not always repeated. Results filed as inconclusive are left out. Where a call stands in place of a potency, no number is given. Calls of active or inactive are those of the source. The call rests on the fitted dose curve; in most records, active means well fitted curve in the direction sought with a large enough effect; inconclusive means small, poorly fitted or top-dose-only effect, or another doubt; inactive means no such curve, though single readings can be large; an effect the other way counts as inactive or inconclusive.

Experiments:
[1] = qHTS of pediatric cancer cell lines to identify multiple opportunities for drug repurposing: Primary screen for U-2 OS cells (AID 1347096); settings: U-2 OS viability, CellTiter-Glo luminescence, 48 h; series mostly up to 46 µM; further: nearly all actives have a fitted effect of over 50% in size
Outline: (§1)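 Cells (500-1,000/well) in growth media were settled 5 h at 37 degrees C, then given compounds for 48 h. Viability was read as CellTiter-Glo luminescence. Primary runs used MIPE at 11 points (0.78 nM-46 µM) and NPC at 8 points (0.59 nM-46 µM); follow-ups used 11 points.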

[2] = qHTS of pediatric cancer cell lines to identify multiple opportunities for drug repurposing: Primary screen for Saos-2 cells (AID 1347097); settings: Saos-2 viability, CellTiter-Glo ATP luminescence, 48 h; series mostly up to 46 µM; further: nearly all actives have a fitted effect of over 40% in size
Outline: (§2)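 Viability was measured as metabolically active cells after 48 hours of treatment, read by CellTiter-Glo luminescence. Compounds were tested at multiple final concentrations, giving concentration-response curves.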

[3] = qHTS of pediatric cancer cell lines to identify multiple opportunities for drug repurposing: Primary screen for NB1643 cells (AID 1347099); settings: NB1643 neuroblastoma viability, CellTiter-Glo luminescence, 48 h; series mostly up to 46 µM; further: nearly all actives have a fitted effect of over 50% in size
Outline: as §2

[4] = qHTS of pediatric cancer cell lines to identify multiple opportunities for drug repurposing: Primary screen for LAN-5 cells (AID 1347100); settings: LAN-5 neuroblastoma viability, CellTiter-Glo luminescence, 48 h; series mostly up to 46 µM
Outline: as §1

[5] = qHTS of pediatric cancer cell lines to identify multiple opportunities for drug repurposing: Primary screen for BT-12 cells (AID 1347101); settings: BT-12 viability, CellTiter-Glo luminescence, 48 h; series mostly up to 57.3 µM; further: nearly all actives have a fitted effect of over 25% in size
Outline: (§3)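 Cells (500-1,000/well) rested 5 h, then received compounds for 48 h; metabolically active cells were measured by CellTiter-Glo luminescence. Final concentrations spanned up to 46 µM (MIPE, 11-point) or 0.59 nM-46 µM (NPC, 8-point) in primary screens, 11-point in follow-ups.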

[6] = qHTS of pediatric cancer cell lines to identify multiple opportunities for drug repurposing: Primary screen for Rh18 cells (AID 1347102); settings: Rh18 rhabdomyosarcoma viability, CellTiter-Glo luminescence, 48 h; series mostly up to 46 µM; further: nearly all actives have a fitted effect of over 65% in size
Outline: as §1

[7] = qHTS of pediatric cancer cell lines to identify multiple opportunities for drug repurposing: Primary screen for OHS-50 cells (AID 1347103); settings: OHS-50 osteosarcoma viability, CellTiter-Glo luminescence, 48 h; series mostly up to 57.3 µM; further: nearly all actives have a fitted effect of over 40% in size
Outline: as §3

[8] = qHTS of pediatric cancer cell lines to identify multiple opportunities for drug repurposing: Primary screen for RD cells (AID 1347104); settings: RD rhabdomyosarcoma viability, CellTiter-Glo luminescence, 48 h; series mostly up to 46 µM; further: nearly all actives have a fitted effect of over 55% in size
Outline: as §2

[9] = qHTS of pediatric cancer cell lines to identify multiple opportunities for drug repurposing: Primary screen for MG 63 (6-TG R) cells (AID 1347105); settings: MG 63 (6-TG R) viability, CellTiter-Glo, 48 h; series mostly up to 46 µM; further: nearly all actives have a fitted effect of over 50% in size
Outline: as §2

[10] = qHTS of pediatric cancer cell lines to identify multiple opportunities for drug repurposing: Primary screen for SK-N-SH cells (AID 1347098); settings: SK-N-SH viability, CellTiter-Glo luminescence, 48 h; series mostly up to 57 µM; further: nearly all actives have a fitted effect of over 65% in size
Outline: as §3
Potency means the concentration at half of the fitted maximal effect.

Compound	Potency [1]	Potency [2]	Potency [3]	Potency [4]	Potency [5]	Potency [6]	Potency [7]	Potency [8]	Potency [9]	Potency [10]
O=C(O)c1cn(C2CC2)c2cc(N3CCNCC3)c(F)cc2c1=O	inactive	inactive	inactive	inactive	inactive	inactive	inactive	inactive	inactive	
CC(C)OC(=O)OCOP(=O)(CO[C@H](C)Cn1cnc2c(N)ncnc21)OCOC(=O)OC(C)C	inactive	inactive	inactive	inactive		inactive		inactive	inactive	
O=c1cc(O)c(Cl)c[nH]1	inactive	inactive		inactive	inactive	inactive	inactive		inactive	
CC(C)(Sc1cc(C(C)(C)C)c(O)c(C(C)(C)C)c1)Sc1cc(C(C)(C)C)c(O)c(C(C)(C)C)c1	inactive	inactive	inactive	inactive	inactive	inactive	inactive	inactive	inactive	
CCCCS(=N)(=O)CCC(N)C(=O)O (stereo not drawn)	inactive	inactive	inactive	inactive	inactive	inactive	inactive	inactive	inactive	
Clc1ccccc1CN1CCc2sccc2C1	inactive	1.48 µM (active)	inactive		1.93 µM (active)	inactive		inactive		
CCCCCCNC(=O)n1cc(F)c(=O)[nH]c1=O	inactive	inactive	5.9 µM (active)	7.5 µM (active) and 9.35 µM (active)		inactive	inactive			
COC(=O)Nc1nc2ccc(Sc3ccccc3)cc2[nH]1	13.3 µM (active)	841 nM (active) and 2.35 µM (active)		1.32 µM (active)	1.74 µM (active) and 4.32 µM (active)		1.23 µM (active) and 3.06 µM (active)		668 nM (active) and 1.18 µM (active)	
CC(=O)[C@H]1CC[C@H]2[C@@H]3CC=C4C[C@@H](O)CC[C@]4(C)[C@H]3CC[C@]12C	inactive	inactive	inactive	inactive	inactive	inactive		inactive	inactive	
Nc1nc(N)c2nc(CNc3ccc(C(=O)NC(CCC(=O)O)C(=O)O)cc3)cnc2n1 (stereo not drawn)	inactive	inactive	inactive		0.0485 µM (active)	inactive			inactive	
C[C@@H]1CN(c2c(F)c(N)c3c(=O)c(C(=O)O)cn(C4CC4)c3c2F)C[C@H](C)N1	inactive	inactive	inactive	inactive	inactive	inactive	inactive	inactive		
O=C(O)c1cc(=O)[nH]c(=O)[nH]1	inactive	inactive	inactive	inactive	inactive	inactive	inactive	inactive		
CCN(CC)CCn1c(=O)c(Cc2ccc(OC)cc2)nc2ccccc21	inactive	inactive	inactive	inactive	inactive	inactive	inactive	inactive	inactive	
CC(C)C[C@H](NC(=O)[C@H](CCc1ccccc1)NC(=O)CN1CCOCC1)C(=O)N[C@@H](Cc1ccccc1)C(=O)N[C@@H](CC(C)C)C(=O)[C@@]1(C)CO1	1.06 µM (active) and 1.48 µM (active)	42.2 nM (active) and 93.5 nM (active)	42.2 nM (active) and 52.6 nM (active)	668 nM (active) and 132 nM (active)	87.1 nM (active) and 137 nM (active)	106 nM (active) and 264 nM (active)	61.7 nM (active) and 109 nM (active)	23.7 nM (active) and 41.8 nM (active)	42.2 nM (active) and 59 nM (active)	
NC(=O)c1cccc(N)c1	inactive	inactive	inactive	inactive	inactive	inactive	inactive	inactive	inactive	
Cc1nnc(C(=O)NC(C)(C)c2nc(C(=O)NCc3ccc(F)cc3)c(O)c(=O)n2C)o1	inactive	inactive	inactive	inactive	inactive	inactive	inactive	inactive	inactive	
O=C(NCC1CN(c2ccc(N3CCOCC3=O)cc2)C(=O)O1)c1ccc(Cl)s1 (stereo not drawn)	inactive	inactive	inactive	inactive		inactive	inactive	inactive	inactive	
COc1cccc(N(C)C(=S)Oc2ccc3c(c2)CCCC3)n1	inactive	inactive	inactive	inactive		inactive	24.3 µM (active)	inactive	inactive	
OC(Cn1cncn1)(Cn1cncn1)c1ccc(F)cc1F	inactive	inactive	inactive	inactive	inactive	inactive	inactive	inactive	inactive	

Compound	Potency [1]	Potency [2]	Potency [3]	Potency [4]	Potency [5]	Potency [6]	Potency [7]	Potency [8]	Potency [9]	Potency [10]
CC(=O)CC(c1ccccc1)c1c(O)c2ccccc2oc1=O (stereo not drawn)	inactive	inactive	inactive	inactive	inactive	inactive	inactive	inactive	inactive	
CC1CC2C3CCC4=CC(=O)C=C[C@]4(C)[C@@]3(F)[C@@H](O)C[C@]2(C)[C@@]1(O)C(=O)CO (stereo partly drawn)	inactive	inactive		inactive		inactive	inactive		inactive	
O=S(=O)(O)CCS	inactive	inactive		inactive	inactive	inactive	inactive	inactive	inactive	
CCN[C@H]1C[C@H](C)S(=O)(=O)c2sc(S(N)(=O)=O)cc21	inactive	inactive	inactive	inactive	inactive	inactive	inactive	inactive	inactive	
Cc1cc(NS(=O)(=O)c2ccc(N)cc2)no1	inactive	inactive		inactive	inactive	inactive	inactive	inactive		
Cn1nnc2c(C(N)=O)ncn2c1=O	inactive	inactive	inactive	inactive	inactive	inactive	inactive	inactive		
CN1CCCC(n2nc(Cc3ccc(Cl)cc3)c3ccccc3c2=O)CC1 (stereo not drawn)	9.35 µM (active)	2.35 µM (active)		0.662 µM (active)	2.73 µM (active)	1.48 µM (active)	27.6 µM (active) and 968 nM (active)	5.9 µM (active)		
CO[C@@]12[C@H](COC(N)=O)C3=C(C(=O)C(C)=C(N)C3=O)N1C[C@@H]1N[C@@H]12	inactive	inactive	1.33 µM (active)	335 nM (active) and 1.05 µM (active)	3.47 µM (active) and 3.06 µM (active)	18.7 µM (active)	3.85 µM (active)	18.8 µM (active) and 18.7 µM (active)	14.8 µM (active)	
NNC(=O)c1ccncc1	inactive	inactive	inactive	inactive	inactive	inactive	inactive	inactive	inactive	
CCC(=O)O[C@]1(C(=O)SCF)[C@H](C)C[C@H]2[C@@H]3C[C@H](F)C4=CC(=O)C=C[C@]4(C)[C@@]3(F)[C@@H](O)C[C@@]21C	inactive		inactive	inactive	inactive	inactive		inactive	inactive	
CCC(C)(C)c1ccc(CC(C)CN2C[C@@H](C)O[C@@H](C)C2)cc1 (stereo partly drawn)	inactive		inactive	inactive	inactive	inactive		inactive	inactive	inactive
NC(=O)c1cccnc1	inactive		inactive	inactive	inactive	inactive	inactive	inactive		inactive
CC(C)(C)NC(=O)[C@H]1CC[C@H]2[C@@H]3CC[C@H]4NC(=O)C=C[C@]4(C)[C@H]3CC[C@]12C	inactive	14.8 µM (active)				inactive	12.2 µM (active)			
CC(=O)Oc1ccccc1C(=O)Nc1ncc([N+](=O)[O-])s1		27 µM (active)	42.9 µM (active) and 21.1 µM (active)	27 µM (active) and 15 µM (active)	39.5 µM (active) and 21.9 µM (active)	42.9 µM (active)	22.2 µM (active)	42.9 µM (active) and 23.7 µM (active)	inactive	
COc1cc2nc(N3CCCN(C)CC3)nc(NC3CCN(Cc4ccccc4)CC3)c2cc1OC		7.43 µM (active)	9.35 µM (active)	8.33 µM (active)	10.9 µM (active)	9.35 µM (active)	8.63 µM (active)	8.33 µM (active)		
CCOC(=O)[C@H](CCc1ccccc1)N[C@H]1CCc2ccccc2N(CC(=O)O)C1=O	inactive				27.3 µM (active)		24.3 µM (active)	26.4 µM (active)		24.1 µM (active)
COc1ccc(C(=O)CC(=O)c2ccc(C(C)(C)C)cc2)cc1							inactive		inactive	
S=P(N1CC1)(N1CC1)N1CC1	inactive		0.0935 µM (active)	18.7 µM (active)	inactive	inactive	24.3 µM (active)	inactive	inactive	inactive
COc1cc2c(Nc3ccc(Br)cc3F)ncnc2cc1OCC1CCN(C)CC1	inactive	inactive			inactive					
